This is a sample that favours compounds with a hit; in the whole collection about 2.7% have one here.
Shn3 inh set2 – Schnurri-3 reporter inhibition in Clone20 osteoblasts | Clone20 osteoblast Shn3 3'UTR firefly luciferase, 24 h | inhibition, % at 12.5 µM | hit rate 0.52% among 360,000;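 active means mean inhibition of at least 75% with every replicate also reaching 75%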
Peg3 promoter – inhibitors of Peg3 promoter. HeLa PEG-Prom luciferase reporter, luminescence, overnight. inhibition, % at 20 µM. hit rate 1.7% among 360,000. AID 588405;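 active means inhibition of at least 50% at 20 µM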
TRPM1 prom inh – reduces MITF-dependent TRPM1 promoter luciferase signal. AID 488899. SK-MEL-5 TRPM1 promoter luciferase, 24 h. hit rate 0.83% among 330,000. inhibition, % at 12.5 µM;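 active means mean inhibition across replicates of 60% or more, whatever share of single replicates reaches that level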
HIF-2a inh – HIF-2a inhibition; 786-0 RCC cells HIF-2a reporter, luciferase luminescence, overnight; inhibition, % at 18.8 µM; hit rate 0.72% among 360,000;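 active means inhibition of the luminescence signal of 40% or more relative to plate controls, in a single-dose primary screen at 18.75 µM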
KKLEB tox – reduces viability of KKLEB cystic fibrosis airway cells; AID 602141; hit rate 0.36% among 360,000; activity change (cytotoxicity), % at 5 µM; KKLEB CF airway cells viability, ATPlite luminescence, overnight; active compounds read low; cells stimulated with P. aeruginosa culture filtrate;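 active means corrected activity change at or below -50% at 5 µM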
CF NFkB block – blocks PAF-induced NF-kB reporter in cystic fibrosis cells | inhibition, % at 5 µM | hit rate 0.86% among 360,000 | KKLEB NF-kB-GFP reporter, GFP fluorescence overnight;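 active means at least 50% inhibition at 5 µM, scaled per plate between neutral and stimulator controls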;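 further: PAF is a Pseudomonas aeruginosa culture filtrate used as stimulus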
Each line names hits and unclear results; the compound was inactive in the other large screens; ! = a repeat was not active.

CCOC(=O)N1CCN(S(=O)(=O)N2CCCC(C(=O)NCCCN3CCCCC3CC)C2)CC1 (configuration not stated)	none
COc1ccc(CC(=S)NCCc2ccccc2)cc1	none
O=C1C(=Cc2ccncc2)CCCc2ccccc21	none (no result: TRPM1 prom inh)
Cc1[nH]c2c(ccc3ccccc32)c1C1C(CCN)C1(C)C (configuration not stated)	Peg3 promoter 100, TRPM1 prom inh 71
O=C(O)c1cccc(-c2nnn(Cc3ccccc3)n2)c1	none
CC(C)=CCc1c(O)ccc2c1OC(c1ccc(O)c(O)c1)CC2=O (configuration not stated)	TRPM1 prom inh 71
CC1CC(C)CN(C(=O)c2cccc(S(=O)(=O)N(C)c3ccccc3)c2)C1 (configuration not stated)	none
COc1ccc(C(=O)N2CCCC(c3cc(C(=O)NCc4cccnc4)no3)C2)cc1 (configuration not stated)	none (no result: TRPM1 prom inh)
Cc1nc2scc(-c3ccc(C(C)C)cc3)c2c(=O)n1N	none
CC1CCN(Cc2ccc(-c3nnn(CC(=O)Nc4ccccc4Cl)n3)cc2)CC1	Shn3 inh set2 87
CCCCN(C)CCNC(=S)Nc1ccc2nc(N3CCN(CC)CC3)cc(C)c2c1	Peg3 promoter 63
NC(=O)N/N=C/c1ccc(N2CCOCC2)s1	Peg3 promoter 52.3
Cc1ccc(-c2nc(C(=O)NCCCN(C)C)cc3c2[nH]c2ccccc23)cc1	Peg3 promoter 90.8, TRPM1 prom inh 75.7
O=C(O)CCN(CC(=O)c1ccc(Cl)cc1)S(=O)(=O)c1ccc([N+](=O)[O-])cc1	none
COC(=O)Oc1ccc(/C=C/C(=O)OC(C)C)cc1OC(=O)OC	Shn3 inh set2 94
COc1ccc(NC(=O)/C(Cl)=C(/Cl)S(=O)Cc2ccccc2)cn1 (configuration not stated)	Shn3 inh set2 97, Peg3 promoter 105, TRPM1 prom inh 104, HIF-2a inh 94, KKLEB tox -95, CF NFkB block 88
COc1ccc(C(=O)NC(C(=O)NCC2(N3CCCCC3)CCCCC2)C(C)C)cc1 (configuration not stated)	none
CCSc1ccccc1C(=O)n1nnc2ccccc21	Peg3 promoter 70, TRPM1 prom inh 69, CF NFkB block 61
CN(C)CCCn1c(=O)n(CCc2ccccc2)c(=O)c2c3c(sc21)CCCCC3	Peg3 promoter 101
C=CC(=O)Nc1cccc(Oc2ccnc(Nc3ccc(N4CCN(C)CC4)cc3)n2)c1	Peg3 promoter 52, HIF-2a inh 59, CF NFkB block 63
COc1cc(C=c2c3ccccc3n3c2cc(-c2ccccc2)[n+]3C)cc(OC)c1OC	TRPM1 prom inh 65
COc1ccccc1CCC(=O)OCC(=O)Nc1ccc(C(N)=O)cc1	KKLEB tox -83.8, CF NFkB block 67.1
COc1cnc(-c2ccccn2)nc1NC(C)C	Shn3 inh set2 92, TRPM1 prom inh 66
O=C(Nc1ccc(N2CCN(c3ccc(C(F)(F)F)cn3)CC2)nc1)c1cccs1	none
CCC(=O)N1CCN(c2nc(CC)nc3sc4c(c23)CCCC4)CC1	none
C(=N\N1CCN(Cc2ccccc2)CC1)/c1ccc(-c2ccccc2)cc1	Shn3 inh set2 89
Cc1ccc(S(=O)(=O)NCC(=O)N(CC2CCCO2)C(C(=O)NC2CCCCC2)C(C)C)cc1 (configuration not stated)	none
COc1ccccc1C1c2ccc3ccccc3c2Oc2ncn(CCN(C)C)c(=N)c21 (configuration not stated)	Peg3 promoter 103.0, TRPM1 prom inh 69.0
CCC(=O)N1CCN(c2ccccc2NC(=O)COc2cc(C)ccc2C(C)C)CC1	Peg3 promoter 52
O=C(Oc1cccc([N+](=O)[O-])c1)C1CCN(C(=O)c2ccc(F)cc2)CC1	none
CC(C)c1cc(C(=O)N2CCCC(N3CCN(c4ccc(F)cc4)CC3)C2)n(C)n1 (configuration not stated)	none
O=C(ONC1=NCCCCC1)c1ccc(Cl)cc1	Peg3 promoter 101.3
O=C(c1cn(Cc2ccccc2)nc1-c1cccnc1)N1CCN(Cc2c(F)cccc2Cl)CC1	none
Cn1cnc([N+](=O)[O-])c1NC(C)(C)C	none
CCN(CC)CCn1nc2c3c(cccc3c1=O)-c1ccccc1-2	Peg3 promoter 106, TRPM1 prom inh 70
CC(C)(C)OC(=O)N[C@H](C(=O)OC(C)(C)C)c1ccccc1	none
CN(CC(=O)Nc1ccc(F)cc1)C(=O)CN1C(=O)NC2(CCCc3ccccc32)C1=O (configuration not stated)	none
O=C(O)c1ccc(NC2(C(=O)O)CCCC2)cc1	none
Cc1ccc(N=N/C(=C\O)C(=O)c2ccc(Cl)cc2)cc1	Peg3 promoter 75, KKLEB tox -57, CF NFkB block 76
ClC(Cl)(Cl)c1nc2ccccc2n2nncc12	Peg3 promoter 79.2
COc1ccc(-c2cc(C(F)(F)F)c(C#N)c(SCC(=O)Nc3nc(C)co3)n2)cc1	Peg3 promoter 57.0
O=C(NCCc1ccccc1Cl)c1cc(COc2ccc(F)cc2F)on1	none
Cc1cccc(NS(=O)(=O)c2ccc(NC(=O)CN(c3cc([N+](=O)[O-])ccc3C)S(C)(=O)=O)cc2)c1	Peg3 promoter 59.0
Brc1ccc2[nH]c3c(c2c1)CCC3	none
CC(=O)OCC(=O)[C@@]1(O)[C@H](C)C[C@H]2[C@@H]3CCC4=CC(=O)C=C[C@]4(C)[C@@]3(F)[C@@H](O)C[C@@]21C	CF NFkB block 69
CCOC(=O)c1cccc(NC2c3ccccc3C(=O)N2Cc2ccco2)c1 (configuration not stated)	Shn3 inh set2 90
CCc1nc2ccc(C(=O)NC3CCN(Cc4ccccc4)CC3)cn2c1N(CC)Cc1cccc(Br)c1	Peg3 promoter 94 (no result: TRPM1 prom inh)
COc1ccc(CC(=O)Oc2ccc(C(C)C)cc2)cc1S(=O)(=O)N1CCOCC1	none
Cc1cc(N2CCN(C(=O)c3ccoc3)CC2)n2nc(-c3ccccc3)cc2n1	none (no result: TRPM1 prom inh)
COc1cccc(NC(=O)C2(C)CCN2Cc2ccc3ccccc3c2)c1 (configuration not stated)	none (no result: TRPM1 prom inh)
CC(C)Oc1ccc(S(=O)(=O)N2CCOCC2)cc1NC(=O)CC1CC2CCC1C2 (configuration not stated)	none (no result: TRPM1 prom inh)
COc1ccc2c(c1OC)CN1CCc3cc4c(cc3[C@@H]1[C@@H]2O)OCO4	none
Cc1ccc(C)c(C(=O)COC(=O)CCN2C(=O)C3C4CCC(C4)C3C2=O)c1 (configuration not stated)	none
CNC(=O)C(=O)N/N=C/c1cccnc1	none
CN(C)CCNC(=O)c1cccc(-c2cnc3c(NC=O)cc(-c4cccs4)cn23)c1	Peg3 promoter 52.9 (no result: TRPM1 prom inh)
CCCn1nc([N+](=O)[O-])c(C(C#N)c2nc3ccccc3o2)c(Cl)c1=O (configuration not stated)	none
Cc1cc(C(=O)Nc2cc(C)n(Cc3ccc(Cl)cc3)n2)no1	none
COC(=O)COc1ccc(S(=O)(=O)Nc2ccc3c(c2)OCCO3)cc1C	none

Bioassay records as filed in PubChem.
